TIM10 inh: growth inhibitors of isogenic TIM10 control yeast, primary screen, counter-screen for tim10-1 yeast inhibitor project, luminescence, uHTS; S. cerevisiae TIM10 strain growth, BacTiter-Glo luminescence, 24 h; inhibition, % at 10 µM; 1.4% of 330,000 active;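 active means inhibition of 40% or more at the single tested concentration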;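 further: wild-type TIM10 isogenic control strain grown at permissive 25 °C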
Rce1 inhib: yeast Rce1p protease inhibitors, primary screen, biochemical, fluorescence, cell-free homogeneous; CAAX prenyl protease 2 (Saccharomyces cerevisiae (strain ATCC 204508 / S288c)), Q03530; AID 2563, 2010; yeast membranes, quenched prenylated peptide cleavage fluorescence; 0.27% of 290,000 active; calls only;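 active means fall in fluorescence gain of 50% or more versus controls, with final raw signal at or below 3038400; inconclusive means same 50% fall but final raw signal above 3038400; inactive means fall in fluorescence gain under 50%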;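 further: plate controls were neutral control wells for no effect and wells lacking membranes for full effect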
Target sequence (Q03530 whole entry, looked up): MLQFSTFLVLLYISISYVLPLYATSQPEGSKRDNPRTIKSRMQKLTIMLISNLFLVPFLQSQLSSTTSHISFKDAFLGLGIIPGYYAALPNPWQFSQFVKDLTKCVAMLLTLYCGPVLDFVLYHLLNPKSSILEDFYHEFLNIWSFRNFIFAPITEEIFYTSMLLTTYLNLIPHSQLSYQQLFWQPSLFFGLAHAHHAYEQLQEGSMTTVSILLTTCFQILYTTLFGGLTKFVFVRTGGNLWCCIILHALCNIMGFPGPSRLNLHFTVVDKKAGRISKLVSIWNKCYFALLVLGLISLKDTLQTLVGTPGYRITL
tim10-1 inh: growth inhibitors of tim10-1 mutant yeast, primary screen, luminescence, uHTS; 2.2% of 330,000 active; AID 463190, 2010; S. cerevisiae tim10-1 ts strain growth, BacTiter-Glo, 24 h; inhibition, % at 20 µM;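 active means inhibition of at least 40%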;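 further: mutant grown at 25 °C; 0% = DMSO wells with yeast and 100% = wells holding no yeast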
PfHsp90 yeast 2: growth inhibition of PfHsp90-expressing yeast, primary screen, antimalarial PfHsp90 inhibitor project, S. cerevisiae, BacTiter-Glo luminescence, single point, set 2; BacTiter-Glo ATP, 48 h; yeast lacking PDR1 and PDR3 efflux regulators; inhibition, % at 9.4 µM; 0.32% of 310,000 active;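 active means every replicate shows inhibition above about 80%, whatever the replicate mean, limit read from the data; inconclusive means mean inhibition reaches the set limit but some replicate falls short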;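 further: 0% = DMSO neutral controls and 100% = 20 µM radicicol positive controls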
tim23-1 inh: growth inhibitors of tim23-1 mutant yeast, primary screen, luminescence, uHTS. S. cerevisiae tim23-1 growth, BacTiter-Glo luminescence, 24 h. inhibition, % at 20 µM. 1.3% of 330,000 active;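 active means growth inhibition of the mutant yeast at or above 50%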;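 further: temperature-sensitive mutant grown at 25 °C; plate controls were DMSO-treated mutant yeast for no effect and medium wells lacking yeast for full effect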
tim23-1 conf: tim23-1 mutant yeast growth inhibitors, confirmation, luminescence, single concentration. shares compounds with tim23-1 inh. S. cerevisiae tim23-1 growth, BacTiter-Glo luminescence, 24 h. inhibition, % at 20 µM. 83% of 4,400 active. AID 463218, 2010;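 active means inhibition above about 39% in either of two replicate wells at 20 µM, limit read from the data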;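 further: temperature-sensitive tim23-1 mutant grown at 25 °C; 0% = DMSO wells with yeast and 100% = medium wells without yeast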
* = called active by the depositor; i = inactive; u = inconclusive; x = no result given. Rows were chosen to be rich in hits. Some 3.7% of all compounds tested hit in one or more screens of this group.

SMILES	TIM10 inh	Rce1 inhib	tim10-1 inh	PfHsp90 yeast 2	tim23-1 inh	tim23-1 conf
COc1ccccc1NC(=O)Nc1ccncc1	-5	i	-6	6	-6	x
CC1Cc2cc(S(=O)(=O)N3CCN(c4ccccc4F)CC3)ccc2N1C(=O)C1CC1 (stereo not given)	38	i	14	-13	46	x
Cc1nc(-c2cnn(-c3ccccc3)c2)c2cc(C)oc2n1	34	i	24	3	51*	45*
CC1CCCC(NS(=O)(=O)c2cc(Br)cnc2N)C1C (stereo not given)	28	i	38	-3	55*	45*
CCOc1ccc2oc(C(=O)Nc3ccc4c(c3)OCO4)c(C)c2c1	12	i	-6	-7	95*	17
COc1ccc(-c2cc(C3CCN(c4ccc(C(C)=O)cc4[N+](=O)[O-])CC3)[nH]n2)cc1	29	i	35	-180	21	x
S=C(N/N=C/c1ccc2c(c1)OCO2)NC1CC2CCC1C2 (stereo not given)	27	i	9	7	22	x
CC(NC(=O)CNC(=O)c1sc2ccccc2c1Cl)c1cccnc1 (stereo not given)	-9	x	14	-13	19	x
COC(=O)c1ccc(NC(=S)NC2CC3CCC2C3)cc1 (stereo not given)	1	i	22	5	20	x
S=C(NCc1ccco1)Nc1cccc(Cl)c1	16	i	36	4	43	x
Cc1ccc(NC(=O)CN(C)C(=O)c2cc3ccccc3o2)cc1	-2	i	-14	-4	-9	x
CCCCNC(=O)C(C1CCCCC1)N(CCN(C)C)C(=O)CCCN1C(=O)NC(c2ccc(-c3ccccc3)cc2)C(C(=O)OCc2ccccc2)=C1C (stereo not given)	5	x	29	x	51*	31
CC(C)(C)C(=O)NC1CCN(CC(=O)Nc2ccc3c(c2)OCO3)CC1	8	i	16	4	8	x
CCOc1ccc(NCc2cc3c(C(C)(C)C)nn(-c4ccccc4)c3[nH]c2=O)cc1	32	i	22	103*	58*	55*
CCOC(=O)c1cnc(-n2nc(C)cc2C)nc1NC1CCCCC1	-6	i	-33	71	54*	43*
O=C(CN1CCC(C(=O)c2ccc3c(c2)OCCO3)CC1)Nc1ccccc1F	-5	i	26	24	26	x
COC(=O)CC/C(=N/Nc1ccc(Cl)c(Cl)c1)C(=O)OC	-27	i	-22	18	2	x
O=C(COC(=O)CC1CCCC1)Nc1ccc(Cl)cn1	33	x	15	-90	60*	55*
COc1ccccc1[C@H]1C(c2cccc(Cl)c2)=NN(c2ccccc2)[C@@H]1CO	12	x	20	-52	56*	40*
CC(=O)Nc1cccc(C(=O)/C=C/c2ccc(/C=C/C(=O)c3cccc(NC(C)=O)c3)cc2)c1	-24	i	-1	x	-19	x
CC(C)CN(C(=O)CN(C)C(=O)Cc1ccccc1Cl)c1c(N)n(CC(C)C)c(=O)[nH]c1=O	2	i	0	-7	-4	x
COc1ccc(Nc2nc(-c3cccs3)nc3ccccc23)cc1	26	i	37	-3	44	x
O=C1Nc2ccc([N+](=O)[O-])cc2OC1CCN1CCN(c2ccccc2)CC1 (stereo not given)	-2	i	-1	17	4	x
O=C(NCCc1ccccc1)c1cccc2c1C(=O)N(C1CCCCC1)C2	24	i	26	-12	51*	39
O=C(N/N=C/c1ccc(Br)s1)c1cccs1	35	i	19	-11	57*	63*
SMILES	TIM10 inh	Rce1 inhib	tim10-1 inh	PfHsp90 yeast 2	tim23-1 inh	tim23-1 conf
O=C(Nc1ccccc1)Nc1ccc(Br)c(Cl)c1	-4	i	-8	-14	-11	x
COC(=O)C1CCN(C(=O)c2cc(-c3ccc(Cl)s3)nc3ccccc23)CC1	10	x	15	-34	52*	52*
COC(=O)Cn1c(=O)c2c(nc3n2CCCN3CCc2ccc(OC)c(OC)c2)n(C)c1=O	11	i	-1	11	3	x
N#C/C(=C\c1cccs1)C(=O)c1ccccc1Cl	19	i	16	x	62*	57*
CC(=O)c1ccc(NC(=O)CCNC(=O)c2ccccc2Cl)cc1	2	i	1	-7	9	x
CCn1c(/C=C2\C(=O)N(C(C)C)c3ccccc32)nc2ccccc2c1=O	39	i	31	-12	56*	42*
O=C/C=C/c1c(-c2ccccc2)cc2oc3ccccc3cc1-2	36	i	39	-21	50*	59*
Cc1ccc2nc(N(CCN3CCOCC3)C(=O)CCS(=O)(=O)c3ccccc3)sc2c1	6	i	14	x	16	x
C[C@@]12C(=O)Nc3ccc(F)cc3C(=O)N1[C@H]1c3cc(Cl)ccc3OC[C@@H]1[C@@H]2c1ccccc1	23	x	20	-115	54*	54*
Oc1c(Br)cc(Cl)cc1C=Nc1ccc(N2CCOCC2)cc1	13	i	27	4	36	x
CN(/N=C\c1ccc(O)c(O)c1)c1nc(-c2ccccc2)cc(-c2ccccc2)n1	9	i	33	22	55*	41*
CCCN(C(=O)CCOc1ccc(C(C)(C)C)cc1)c1c(N)n(Cc2ccccc2)c(=O)[nH]c1=O	-4	i	0	-6	-11	x
CS/C(=N\S(=O)(=O)c1ccc(Cl)cc1)c1ccccc1	36	i	23	5	57*	36
COC(=O)N/N=C/c1ccc(-c2ccc(Cl)cc2Cl)o1	39	i	35	-9	56*	50*
O=C(OCC(=O)c1c[nH]c2ccccc12)c1cc(Br)ccc1O	17	i	12	1	13	x
CCOc1cccc(CNCc2ccc(C(=O)O)cc2)c1	-14	i	-10	-35	89*	18
O=C(Nc1cccc(NC(=O)c2ccc(-c3cccc(Br)c3)o2)c1)c1ccco1	19	i	-47	16	60*	43*
CC(C)c1ccc2[nH]c(O)c(N=NC(=S)NCCc3ccccc3)c2c1	17	i	25	-6	1	x
Oc1ccc(Cl)cc1C=Nc1ccc2c3c(cccc13)CC2	27	i	14	5	63*	62*
O=C1NN=C(c2ccc(Br)cc2)CC1c1ccc(Cl)cc1 (stereo not given)	18	i	29	-70	60*	72*
Cc1cc(C(=O)OCC(=O)N(C)c2ccccc2)ccc1[N+](=O)[O-]	-2	i	21	x	16	x
Nc1ccc(/C=C/C(=O)c2cccs2)cc1	40	i	28	4	56*	80*
COc1ccc(-c2cc(-c3ccccc3)n[nH]2)c(O)c1	4	i	10	-29	69*	57*

Screening results as filed in PubChem.
